For 40 compounds, Potency and activity change, negative = cytotoxicity results are on record in PubChem BioAssay (NCATS).

Inconclusive results are not listed. Where a call stands in place of a potency, no number is given. The source made the active and inactive calls. The call rests on the fitted dose curve; in most records, active means well fitted inhibition curve with a large enough effect; inconclusive means small, poorly fitted or top-dose-only effect; inactive means flat fitted curve, though single readings scatter. Where a SMILES comes first, the peptide text is derived from it. [ ]: non-standard residue; d: D form. Hyp = O=C(O)[CH]1C[CH](O)CN1; Phe(ol) = N[CH](CO)Cc1ccccc1; Iva = CC[C](C)(N)C(=O)O; Aib = CC(C)(N)C(=O)O
Potency means the concentration at half of the fitted maximal effect.

The assay can be described thus: P-glycoprotein substrates identified in KB-8-5-11 adenocarcinoma cell line, qHTS therapeutic library screen (AID 1346987). Further: nearly all actives have a fitted effect of over 65% in size. As to conditions: KB-8-5-11 (P-gp overexpressing) viability, CellTiter-Glo, 72 h; series mostly up to 44.5 µM. The procedure, abridged:
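P-gp-mediated resistance screen: KB-8-5-11 cells treated 72 h with compounds in dose-response. CellTiter-Glo viability.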
On to `CC(C)n1cnc2c(-c3cnc(N)nc3)nc(N3CCOCC3)nc21`, for which the Potency is 0.709 µM (active). Still for that read-out and setting: the value for `CC(=O)OC1CCC2(C)C(CCC3(C)C2CC=C2C4C(C)C(C)CCC4(C)CCC23C)C1(C)C(=O)O` (stereo not given) was “inactive”. For the compound `O=S(=O)(N[C@H]1CCCC[C@@H]1N1CCOCC1)c1ccc(Cl)cc1`, the Potency result was “inactive”. `C/C=C(\C)C(=O)OC1C[C@@]2(COC(C)=O)O[C@H]2/C=C\[C@@]2(C)O[C@@H]2[C@H]2OC(=O)C(COC(C)=O)=C12` (stereo not given in full): the Potency result is “inactive”. Still for that read-out and setting: to `CCOc1ccc(-n2c([C@@H](C)N(Cc3cccnc3)C(=O)Cc3ccc(OC(F)(F)F)cc3)nc3ncccc3c2=O)cc1` belongs “inactive”. For the compound `CN(c1ccc(NC(=O)Nc2ccccc2)cc1)S(=O)(=O)c1cnn(-c2ccc(F)cc2)c1`, the Potency is 11.6 µM (active). Turning to `CC[C@@H](Nc1c(Nc2cccc(C(=O)N(C)C)c2O)c(=O)c1=O)c1cc(C(C)C)co1`, the Potency result is “inactive”. The same measure, in the same setting: to `O=C(NO)c1ccc(CC(=O)N(CCO)c2ccccc2)cc1` belongs “inactive”. As for `CN1CCN(c2ccc(OC(F)(F)F)c(Nc3ncc4c(n3)-c3c(c(C(N)=O)nn3CCO)CC4)c2)CC1`, the Potency was 0.517 µM (active). Take `Cc1nnc(C[C@@H]2C=C(c3ccc(Cl)cc3)c3ccccc3-n3c(C)nnc32)o1`: the Potency is 2.59 µM (active).

In the case of `CCC(C)C(=O)OC1C(C)C2(O)C(C=C(CO)CC3(O)C(=O)C(C)=CC32)C2C(C)(C)C12OC(=O)C(C)C` (stereo not given), the Potency entry was “inactive”.

As to `COc1cc2nc(C3CC3)nc(N3CCN(c4ccccc4OC)CC3)c2cc1OC`, the Potency is 20.6 µM (active).

For `Fc1ccc2[nH]ccc2c1-c1nc(N2CCOCC2)c2sc(CN3CCN(CC4CC4)CC3)cc2n1`, the Potency is 20.6 µM (active). Regarding `COc1ccc(CNCC(O)COc2ccc3[nH]c(=O)ccc3c2)cc1OC` (stereo not given), the Potency entry is “inactive”.

For `Cn1ncnc1[C@H]1c2n[nH]c(=O)c3cc(F)cc(c23)N[C@@H]1c1ccc(F)cc1`, the Potency entry was “inactive”.

In the case of `CCCn1cc2c(nc(NC(=O)Nc3ccc(OC)cc3)n3nc(-c4ccco4)nc23)n1`, the Potency result was “inactive”. As to `Cn1cc(-c2ccc(F)c(C(F)(F)F)c2)nc1C1CCN(c2ncnc3[nH]ncc23)CC1`, the Potency result was “inactive”. Same read-out and setting: to `CC(=O)OC1CC2(C)C(CCC(C)C23Cc2c(O)cc(CO)c(C=O)c2O3)C(C)(C)C1O` (stereo not given) belongs “inactive”. The same measure, in the same setting: the value for `CC(C)NC(=O)COc1cccc(-c2nc(Nc3ccc4[nH]ncc4c3)c3ccccc3n2)c1` was 8.2 µM (active).

Take `CCC(C)(NC(=O)C(CCC(N)=O)NC(=O)C1CC(O)CN1C(=O)C(C)(C)NC(=O)C(C)(C)NC(=O)C(CC(C)C)NC(=O)CNC(=O)C(NC(=O)C(C)(C)NC(=O)C(C)(C)NC(=O)C(C)(C)NC(=O)C(Cc1ccccc1)NC(C)=O)C(C)C)C(=O)N1CC(O)CC1C(=O)NC(C)(C)C(=O)NC(CO)Cc1ccccc1` (stereo not given) (Ac-F[Aib][Aib][Aib]VGL[Aib][Aib][Hyp]Q[Iva][Hyp][Aib][Phe(ol)]; configuration not given here): the activity change, negative = cytotoxicity was -10.8% [at 9.29 µM] (inactive). As for `COC(=O)c1ccc2c(c1)[nH]c1ncnc(NCCCN3CCCCC3)c12`, the Potency entry was “inactive”. Turning to `OC1(CN2CCC(COc3noc4cccc(O[C@@H]5CCOC5)c34)CC2)CCOCC1`, the Potency entry was “inactive”.

With `O=C(Nc1cccc(C(F)(F)F)c1)Nc1ccc(Br)cc1-c1nn[nH]n1`, the Potency entry was “inactive”. For `CC(=O)OC/C(=C/C(=O)O)CC[C@@H]1C(C=O)=CC[C@@H]2C(C)(C)CCC[C@@]12C`, the Potency entry is “inactive”.

In the case of `CC(=O)O[C@H]1CC[C@@]2(C)C(=CC[C@H]3[C@@H]4CC[C@H](C(C)=O)[C@@]4(C)CC[C@@H]32)C1`, the Potency entry is “inactive”. In the case of `C=CC(C)(O)CC/C=C(\C)C(=O)OC1C(O)C(CO)OC(OC(=O)C23CCC(C)(C)CC2C2=CCC4C5(C)CCC(OC6OC(COC7OCC(OC(C)=O)C(O)C7OC7OC(COC(C)=O)C(O)C(O)C7OC(C)=O)C(O)C(O)C6OC6OCC(O)C(O)C6O)C(C)(C)C5CCC4(C)C2(C)C(O)C3O)C1OC1OCC(OC2OCC(O)C(OC3OCC(O)C(O)C3O)C2O)C(O)C1O` (stereo not given), the activity change, negative = cytotoxicity was -2.64% [at 5.11 µM] (inactive). With `CC(C)C[C@@H](C(=O)N[C@@H](Cc1ccc(OCc2ccccc2)cc1)C(=O)NC(C)(C)C)N(C)Cc1ccc(C(C)(C)C)cc1`, the Potency result is “inactive”. As for `CC(C)CCNC(=O)[C@H](CC(C)C)NC(=O)[C@H]1O[C@@H]1C(=O)O`, the Potency result is “inactive”. On the same count and under the same terms, to `CC(C)(Cc1nc(-c2ccc(O)cn2)no1)C(=O)NC1=C(C(=O)O)CCCC1` belongs “inactive”. `CCOC(=O)COc1ccc2c(C)c(CCN(CC)CC)c(=O)oc2c1`: the Potency result was “inactive”. As to `c1ccc2c(CCC3CCNCC3)c[nH]c2c1`, the Potency result is “inactive”. In the case of `O=C(NCCN1CCOCC1)c1cc2c(Oc3ccc(NC(=O)C4(C(=O)Nc5ccc(F)cc5)CC4)cc3)ccnc2[nH]1`, the Potency result is “inactive”. On to `CC#CCC(C)[C@H](O)/C=C/[C@@H]1[C@H]2C/C(=C/CCCC(=O)O)C[C@H]2C[C@H]1O` (stereo not given in full), for which the Potency result was “inactive”. Take `COc1ccc(NC(=O)c2ccc(-c3ccc(C(=N)N)cc3C)cc2)cc1N1CCN(C)CC1`: the Potency result was “inactive”. As to `C/C=C1\NC(=O)[C@H]2CSSCC/C=C/[C@H](CC(=O)N[C@H](C(C)C)C(=O)N2)OC(=O)C(C(C)C)NC1=O` (stereo not given in full), the Potency is 20.6 µM (active). For `CC(=O)OC(C)(C)/C=C/C(=O)C(C)(O)C1C(O)CC2(C)C3CC=C(C(C)(C)C(=O)O)C(CC(=O)O)C3(C)C(=O)CC12C` (stereo not given), the Potency entry was “inactive”. Take `C/C=C(/C)C(=O)OC1C=C2C3C(C)C(C)C(OC(=O)C(C)C(C)O)CC3(C)CCC2(C)C2(C)CC(OC(C)=O)C3C(C)(C)C(O)C(=O)CC3(C)C12` (stereo not given): the Potency entry was “inactive”. Consider `CC(=O)N[C@@H](C=O)[C@H](O)[C@H](O)[C@@H](O)CO`, for which the Potency entry was “inactive”. Still for that read-out and setting: to `CC/C=C\CC1C(=O)C=CC1(CCCCC1CCC(=O)O1)OC(C)=O` (stereo not given) belongs “inactive”; to `O=C(Nc1ccccc1Cl)c1cnc2ccc(C3CCNCC3)cn12`, “inactive”.
